Legend:
Assay in all cases: DAPPL (digital affinity profiling via proximity ligation, sequencing); 10 mM Tris-HCl pH 7.5, 50 mM NaCl, 1 mM DTT, 4% glycerol, room temperature, 30 min; GST-TFs on glutathione beads, 16-mer random dsDNA library, 0.1% formaldehyde crosslink after washing; high values mean tight binding
Details in all cases: protein: recombinant; tags: N-terminal GST; dsDNA, one strand shown
FLI1 = target: T1, FLI1 (Homo sapiens, UniProt Q01543 1-452)
T1 sequence: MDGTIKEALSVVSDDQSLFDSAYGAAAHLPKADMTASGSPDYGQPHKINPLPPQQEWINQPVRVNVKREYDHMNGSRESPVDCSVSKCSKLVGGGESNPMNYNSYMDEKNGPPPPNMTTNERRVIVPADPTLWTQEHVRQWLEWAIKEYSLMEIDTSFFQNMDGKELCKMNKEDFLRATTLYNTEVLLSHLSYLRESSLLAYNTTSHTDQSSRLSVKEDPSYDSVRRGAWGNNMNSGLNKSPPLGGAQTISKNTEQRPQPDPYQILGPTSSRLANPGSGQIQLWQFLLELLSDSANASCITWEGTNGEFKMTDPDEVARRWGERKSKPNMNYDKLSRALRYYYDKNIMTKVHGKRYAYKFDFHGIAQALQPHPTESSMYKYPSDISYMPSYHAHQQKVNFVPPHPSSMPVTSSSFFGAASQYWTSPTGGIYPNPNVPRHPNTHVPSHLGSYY
How it was run: (§1)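 The binding signal reported is, for every hexamer, its read frequency for a factor over its read frequency for the tag-only sample. Reads came from pools of yeast-expressed, GST-fused human transcription factors on glutathione beads, barcoded with DNA and mixed with that sample, which were incubated with 200 nmole of a random double-stranded 16-mer DNA library in Tris/NaCl/DTT/glycerol buffer at room temperature for 30 min. After washing, the pools were crosslinked with 0.1% formaldehyde, proximity-ligated with BsaI/T4 ligase for 1 h at 37 °C, PCR-amplified and sequenced on an Illumina NextSeq500.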

ELK1 = target: T2, ELK1 (Homo sapiens, UniProt P19419 1-428)
T2 sequence: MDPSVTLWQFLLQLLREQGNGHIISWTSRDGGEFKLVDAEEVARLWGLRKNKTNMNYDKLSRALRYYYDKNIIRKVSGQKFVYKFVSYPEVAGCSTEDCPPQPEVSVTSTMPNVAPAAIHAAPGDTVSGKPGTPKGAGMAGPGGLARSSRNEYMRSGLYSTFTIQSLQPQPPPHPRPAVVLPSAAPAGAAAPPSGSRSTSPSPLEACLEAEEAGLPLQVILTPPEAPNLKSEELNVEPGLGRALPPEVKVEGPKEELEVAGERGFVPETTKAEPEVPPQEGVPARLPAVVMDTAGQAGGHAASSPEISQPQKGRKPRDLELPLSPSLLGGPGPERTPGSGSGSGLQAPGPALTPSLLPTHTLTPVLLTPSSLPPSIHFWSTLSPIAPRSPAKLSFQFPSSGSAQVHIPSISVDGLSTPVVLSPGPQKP
How it was run: as §1

GABPA = target: T3, GABPA (Homo sapiens, UniProt Q06546 1-454)
T3 sequence: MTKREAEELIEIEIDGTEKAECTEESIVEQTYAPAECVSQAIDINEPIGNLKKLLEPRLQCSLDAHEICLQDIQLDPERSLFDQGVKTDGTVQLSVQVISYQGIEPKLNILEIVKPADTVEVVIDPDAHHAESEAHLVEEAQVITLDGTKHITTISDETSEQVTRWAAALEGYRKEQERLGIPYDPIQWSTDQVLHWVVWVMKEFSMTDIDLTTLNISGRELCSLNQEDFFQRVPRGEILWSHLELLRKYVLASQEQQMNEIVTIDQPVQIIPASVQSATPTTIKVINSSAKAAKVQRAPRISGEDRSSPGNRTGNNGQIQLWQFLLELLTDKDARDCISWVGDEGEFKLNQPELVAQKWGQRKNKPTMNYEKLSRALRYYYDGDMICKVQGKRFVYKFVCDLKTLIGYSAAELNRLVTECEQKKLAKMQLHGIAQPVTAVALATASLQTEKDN
How it was run: as §1

ERG = target: T4, ERG (Homo sapiens, UniProt P11308 1-479)
T4 sequence: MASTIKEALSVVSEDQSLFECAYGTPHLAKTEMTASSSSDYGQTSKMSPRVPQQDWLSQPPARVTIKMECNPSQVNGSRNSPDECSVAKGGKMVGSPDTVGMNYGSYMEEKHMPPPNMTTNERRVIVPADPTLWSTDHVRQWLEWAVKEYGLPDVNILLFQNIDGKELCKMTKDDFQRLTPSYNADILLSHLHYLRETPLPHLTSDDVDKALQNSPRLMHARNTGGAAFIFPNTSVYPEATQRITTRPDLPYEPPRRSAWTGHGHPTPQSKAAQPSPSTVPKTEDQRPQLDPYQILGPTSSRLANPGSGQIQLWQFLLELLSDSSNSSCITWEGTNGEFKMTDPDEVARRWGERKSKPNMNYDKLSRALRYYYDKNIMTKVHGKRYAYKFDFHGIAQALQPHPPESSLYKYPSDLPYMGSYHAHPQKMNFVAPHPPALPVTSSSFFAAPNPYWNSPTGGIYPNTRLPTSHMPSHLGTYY
How it was run: as §1

ELF1 = ELF1 (Homo sapiens, UniProt P32519 1-619)
Chain of ELF1 (P32519 whole entry): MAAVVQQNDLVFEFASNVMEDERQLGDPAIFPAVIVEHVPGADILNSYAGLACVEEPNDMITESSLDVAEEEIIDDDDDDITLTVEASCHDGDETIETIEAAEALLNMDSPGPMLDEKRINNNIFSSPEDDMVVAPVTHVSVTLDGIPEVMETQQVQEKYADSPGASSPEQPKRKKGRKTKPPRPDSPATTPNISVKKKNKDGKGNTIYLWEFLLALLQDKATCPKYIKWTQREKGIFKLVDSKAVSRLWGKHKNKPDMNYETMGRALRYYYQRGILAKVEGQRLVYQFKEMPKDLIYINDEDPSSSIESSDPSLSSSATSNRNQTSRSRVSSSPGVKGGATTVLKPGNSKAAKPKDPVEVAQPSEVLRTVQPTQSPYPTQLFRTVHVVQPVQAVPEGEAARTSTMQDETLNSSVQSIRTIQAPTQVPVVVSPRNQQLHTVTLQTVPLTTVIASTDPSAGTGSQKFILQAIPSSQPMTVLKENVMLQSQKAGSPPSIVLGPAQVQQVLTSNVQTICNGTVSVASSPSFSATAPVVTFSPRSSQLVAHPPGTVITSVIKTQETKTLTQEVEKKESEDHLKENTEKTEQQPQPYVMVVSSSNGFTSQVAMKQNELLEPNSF
How it was run: as §1

EHF = target: T5, EHF (Homo sapiens, UniProt Q9NZC4 1-300)
T5 sequence: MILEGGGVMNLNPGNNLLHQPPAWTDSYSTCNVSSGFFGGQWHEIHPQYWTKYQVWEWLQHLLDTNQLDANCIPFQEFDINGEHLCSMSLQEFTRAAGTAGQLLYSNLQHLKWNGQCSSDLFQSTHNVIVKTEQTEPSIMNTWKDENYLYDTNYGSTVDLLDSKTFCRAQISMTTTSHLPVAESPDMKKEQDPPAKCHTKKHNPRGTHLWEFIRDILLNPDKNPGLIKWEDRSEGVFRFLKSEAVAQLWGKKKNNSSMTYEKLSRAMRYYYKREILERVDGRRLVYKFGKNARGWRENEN
How it was run: as §1

SPI1 = SPI1 (Homo sapiens, UniProt P17947 1-270)
How it was run: as §1

SPIB = SPIB (Homo sapiens, UniProt Q01892 1-262)
Chain of SPIB (Q01892 whole entry): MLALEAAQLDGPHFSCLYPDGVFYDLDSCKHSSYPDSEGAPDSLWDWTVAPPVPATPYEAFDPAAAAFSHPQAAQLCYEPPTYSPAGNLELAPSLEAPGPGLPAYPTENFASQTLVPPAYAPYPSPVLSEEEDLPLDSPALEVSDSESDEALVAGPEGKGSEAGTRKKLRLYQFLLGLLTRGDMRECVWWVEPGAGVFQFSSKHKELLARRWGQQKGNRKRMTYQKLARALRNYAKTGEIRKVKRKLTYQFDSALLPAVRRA
How it was run: as §1

ELK3 = target: T6, ELK3 (Homo sapiens, UniProt P41970 1-407)
T6 sequence: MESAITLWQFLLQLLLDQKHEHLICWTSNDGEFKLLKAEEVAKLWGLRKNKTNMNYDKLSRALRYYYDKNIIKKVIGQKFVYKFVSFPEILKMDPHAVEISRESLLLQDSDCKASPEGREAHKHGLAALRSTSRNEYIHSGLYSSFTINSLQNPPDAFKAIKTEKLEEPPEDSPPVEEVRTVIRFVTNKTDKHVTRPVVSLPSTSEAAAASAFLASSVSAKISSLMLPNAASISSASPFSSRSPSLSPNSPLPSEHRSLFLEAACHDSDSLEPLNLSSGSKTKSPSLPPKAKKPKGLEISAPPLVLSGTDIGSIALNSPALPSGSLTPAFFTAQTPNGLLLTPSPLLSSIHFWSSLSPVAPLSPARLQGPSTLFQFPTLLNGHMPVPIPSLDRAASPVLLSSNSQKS
How it was run: as §1

For CCCGGC, the binding signal (FLI1) was 1.15 fold enrichment (6-mer frequency, TF over GST control), the binding signal (ELK1) was 1.25 fold enrichment (6-mer frequency, TF over GST control) and the binding signal (GABPA) was 1.1 fold enrichment (6-mer frequency, TF over GST control). For the same sequence, the binding signal (ERG) was 1.15 fold enrichment (6-mer frequency, TF over GST control), the binding signal (ELF1) was 1.17 fold enrichment (6-mer frequency, TF over GST control) and the binding signal (EHF) was 1.06 fold enrichment (6-mer frequency, TF over GST control). For the same sequence, the binding signal (SPI1) was 1.13 fold enrichment (6-mer frequency, TF over GST control), the binding signal (SPIB) was 1.13 fold enrichment (6-mer frequency, TF over GST control) and the binding signal (ELK3) was 1.22 fold enrichment (6-mer frequency, TF over GST control).

With CACTGG the binding signal (FLI1) was 1.15 fold enrichment (6-mer frequency, TF over GST control), the binding signal (ELK1) was 1.07 fold enrichment (6-mer frequency, TF over GST control) and the binding signal (GABPA) was 1.15 fold enrichment (6-mer frequency, TF over GST control). The binding signal (ERG) was 1.12 fold enrichment (6-mer frequency, TF over GST control), the binding signal (ELF1) was 1.17 fold enrichment (6-mer frequency, TF over GST control) and the binding signal (EHF) was 1.05 fold enrichment (6-mer frequency, TF over GST control). The binding signal (SPI1) was 1.03 fold enrichment (6-mer frequency, TF over GST control), the binding signal (SPIB) was 1.11 fold enrichment (6-mer frequency, TF over GST control) and the binding signal (ELK3) was 1.02 fold enrichment (6-mer frequency, TF over GST control).

CGTCAA was tested, and the binding signal (FLI1) was 1.2 fold enrichment (6-mer frequency, TF over GST control), the binding signal (ELK1) was 1.15 fold enrichment (6-mer frequency, TF over GST control) and the binding signal (GABPA) was 1.19 fold enrichment (6-mer frequency, TF over GST control). For the same sequence, the binding signal (ERG) was 1.11 fold enrichment (6-mer frequency, TF over GST control), the binding signal (ELF1) was 1.11 fold enrichment (6-mer frequency, TF over GST control) and the binding signal (EHF) was 1.12 fold enrichment (6-mer frequency, TF over GST control). The binding signal (SPI1) was 1.01 fold enrichment (6-mer frequency, TF over GST control), the binding signal (SPIB) was 1.27 fold enrichment (6-mer frequency, TF over GST control) and the binding signal (ELK3) was 1.06 fold enrichment (6-mer frequency, TF over GST control).

For GCGTCC, the binding signal (FLI1) was 1.26 fold enrichment (6-mer frequency, TF over GST control), the binding signal (ELK1) was 1.27 fold enrichment (6-mer frequency, TF over GST control) and the binding signal (GABPA) was 1.27 fold enrichment (6-mer frequency, TF over GST control). The binding signal (ERG) was 1.28 fold enrichment (6-mer frequency, TF over GST control), the binding signal (ELF1) was 1.26 fold enrichment (6-mer frequency, TF over GST control) and the binding signal (EHF) was 1.22 fold enrichment (6-mer frequency, TF over GST control). For the same sequence, the binding signal (SPI1) was 1.23 fold enrichment (6-mer frequency, TF over GST control), the binding signal (SPIB) was 1.3 fold enrichment (6-mer frequency, TF over GST control) and the binding signal (ELK3) was 1.29 fold enrichment (6-mer frequency, TF over GST control).

In the case of TTTTGA, the binding signal (FLI1) is reported as 1.13 fold enrichment (6-mer frequency, TF over GST control), the binding signal (ELK1) is reported as 1.18 fold enrichment (6-mer frequency, TF over GST control) and the binding signal (GABPA) is reported as 1.13 fold enrichment (6-mer frequency, TF over GST control). For the same sequence, the binding signal (ERG) was 1.11 fold enrichment (6-mer frequency, TF over GST control), the binding signal (ELF1) was 1.17 fold enrichment (6-mer frequency, TF over GST control) and the binding signal (EHF) was 1.17 fold enrichment (6-mer frequency, TF over GST control). The binding signal (SPI1) was 1.13 fold enrichment (6-mer frequency, TF over GST control), the binding signal (SPIB) was 1.04 fold enrichment (6-mer frequency, TF over GST control) and the binding signal (ELK3) was 1.06 fold enrichment (6-mer frequency, TF over GST control).

TGGTAC was tested, and the binding signal (FLI1) was 1.18 fold enrichment (6-mer frequency, TF over GST control), the binding signal (ELK1) was 1.23 fold enrichment (6-mer frequency, TF over GST control) and the binding signal (GABPA) was 1.13 fold enrichment (6-mer frequency, TF over GST control). For the same sequence, the binding signal (ERG) was 1.15 fold enrichment (6-mer frequency, TF over GST control), the binding signal (ELF1) was 1.17 fold enrichment (6-mer frequency, TF over GST control) and the binding signal (EHF) was 1.13 fold enrichment (6-mer frequency, TF over GST control). The binding signal (SPI1) was 1.12 fold enrichment (6-mer frequency, TF over GST control), the binding signal (SPIB) was 1.27 fold enrichment (6-mer frequency, TF over GST control) and the binding signal (ELK3) was 1.07 fold enrichment (6-mer frequency, TF over GST control).

With GTCTTC the binding signal (FLI1) was 1.4 fold enrichment (6-mer frequency, TF over GST control), the binding signal (ELK1) was 1.31 fold enrichment (6-mer frequency, TF over GST control) and the binding signal (GABPA) was 1.19 fold enrichment (6-mer frequency, TF over GST control). For the same sequence, the binding signal (ERG) was 1.42 fold enrichment (6-mer frequency, TF over GST control), the binding signal (ELF1) was 1.43 fold enrichment (6-mer frequency, TF over GST control) and the binding signal (EHF) was 1.31 fold enrichment (6-mer frequency, TF over GST control). For the same sequence, the binding signal (SPI1) was 1.28 fold enrichment (6-mer frequency, TF over GST control), the binding signal (SPIB) was 1.29 fold enrichment (6-mer frequency, TF over GST control) and the binding signal (ELK3) was 1.17 fold enrichment (6-mer frequency, TF over GST control).

In the case of CAACCC, the binding signal (FLI1) is reported as 1.15 fold enrichment (6-mer frequency, TF over GST control), the binding signal (ELK1) is reported as 1.22 fold enrichment (6-mer frequency, TF over GST control) and the binding signal (GABPA) is reported as 1.27 fold enrichment (6-mer frequency, TF over GST control). For the same sequence, the binding signal (ERG) was 1.21 fold enrichment (6-mer frequency, TF over GST control), the binding signal (ELF1) was 1.24 fold enrichment (6-mer frequency, TF over GST control) and the binding signal (EHF) was 1.16 fold enrichment (6-mer frequency, TF over GST control). For the same sequence, the binding signal (SPI1) was 1.21 fold enrichment (6-mer frequency, TF over GST control), the binding signal (SPIB) was 1.26 fold enrichment (6-mer frequency, TF over GST control) and the binding signal (ELK3) was 1.21 fold enrichment (6-mer frequency, TF over GST control).

— publication PMC7862700, “An all-to-all approach to the identification of sequence-specific readers for epigenetic DNA modifications on cytosine”
